± gives the standard deviation.
Tested on: MILI (PIWIL2) piRISC loaded with L1MC piRNA (26 nt)
Assay: pre-steady-state target cleavage rate (min^-1); guide: L1MC piRNA 5'p-UAACUAAAUACUAUGCAAGCUGUAGG; MIWI and MILI are mouse PIWI proteins and EfPiwi is from a freshwater sponge; tags in brackets are library labels; higher = faster piRNA-guided slicing of the target
How it was run: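 The pre-steady-state cleavage rate came from a burst-and-steady-state fit to pooled data from three Cleave-'n-Seq trials, in which uncleaved targets were sequenced and normalised to depth and to weakly complementary targets. Each reaction held 0.1 nM transcribed, DNA-blocked target RNA library and 1 nM active affinity-purified piRISC carrying one synthetic guide, with or without 500 nM GTSF1 partner protein, in HEPES–potassium acetate buffer at 33 °C for 0–8 or 0–960 min. k3 was capped at 0.0001 min^-1.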

[1] = auxiliary factor: 500 nM mouse GTSF1
[2] = auxiliary factor: none (no GTSF1)

Row | Sequence | pre-steady-state target cleavage rate [1] | pre-steady-state target cleavage rate [2]
1 | UCCUGGAUGUGCUUGGAUAGUAUUAAGUUA | 0.0647 ± 0.018 | 0.00591 ± 0.0023
2 | UCCUGGAUGAGCUUGCAUAGAUAUUUAGUUA | 0.00786 ± 0.0038 | 0.00424 ± 0.0022
3 | UCCUGGAUGUGCUUGGAAAGUAUUUAGUUA | 0.0377 ± 0.0067 | 0.00729 ± 0.002
4 | UCCUGGUACAGCUUGCAUAGUAUAAUGUUA | 0.175 ± 0.036 | 0.00565 ± 0.0032
5 | UCCUGGAUGUGCUUGGUUAGUAUUUAGUUA | 0.0978 ± 0.017 | 0.01 ± 0.0025
6 | UCCUGGAUGUGCUUGCAAAGUAUUAAGUUA | 0.0349 ± 0.0076 | 0.0052 ± 0.0026
7 | UCCUGGAUGUGCUUGCAUAGUAUUUAUGUUA | 0.109 ± 0.021 | 0.0053 ± 0.0027
8 | UCCUGGAUGAGCUUGCAUAGUGUUUAGUUA | 0.117 ± 0.016 | 0.00732 ± 0.0031
9 | UCCUGGAUGUGCUAGCUUAGUAUUUAGUUA | 0.0596 ± 0.0098 | 0.00453 ± 0.0023
10 | UCCUGGAUGUGCUUCCUUAGUAUUUAGUUA | 0.0394 ± 0.0077 | 0.00557 ± 0.0022
11 | UCCUGCUACAGCUAGCAUAGUAUAUAGUUA | 0.27 ± 0.03 | 0.00448 ± 0.0023
12 | UCCUGGAACAGCUUGCAUAGUGAUUUAGUUA | 0.0178 ± 0.007 | 0.00499 ± 0.0023
13 | UCCUGGAUGUCGUUUCAUAGUAUUUAGUUA | 0.0434 ± 0.0083 | 0.00464 ± 0.0023
14 | UCCUGGAUGUCGUUACAUAGUAUUUAGUUA | 0.105 ± 0.011 | 0.00442 ± 0.0022
15 | UCCUGGUACAGCUUGCAUACUAUUUAGUUA | 0.104 ± 0.024 | 0.00577 ± 0.0035
16 | UCCUGGAUGAGCUUGCAUAGGUAUUUAGUUA | 0.00411 ± 0.0031 | 0.00493 ± 0.0023
17 | UCCUGCUACUGCUUGCAUUGUAUUUAGUUA | 0.211 ± 0.018 | 0.0081 ± 0.0024
18 | UCCUGCUACAGCUUGGAAAGUAUUUAGUUA | 0.138 ± 0.012 | 0.00897 ± 0.0022
19 | UCCUGGAUGACCUUGCAUACUAUUUAGUUA | 0.062 ± 0.019 | 0.00358 ± 0.0034
20 | UCCUGGUACAGCUUGCAUACUAAUUAGUUA | 0.0462 ± 0.019 | 0.00356 ± 0.0031

Row | Sequence | pre-steady-state target cleavage rate [1] | pre-steady-state target cleavage rate [2]
21 | UCCUGGAUGUCCAAGCAUAGUAUUUAGUUA | 0.0263 ± 0.0097 | 0.00547 ± 0.0023
22 | UCCUGGAUCAGCUUGCAAUGUAUUUAGUAA | 0.0826 ± 0.014 | 0.00611 ± 0.0022
23 | UCCUGGAUGUGUUGCAUAGUAUUUAGUUA | 0.173 ± 0.022 | 0.00684 ± 0.0022
24 | UCCUGCUAGAGCUUGCAAAGUAUUUAGUUA | 0.112 ± 0.012 | 0.00382 ± 0.0021
25 | UCCUGCUACAGCUUGCUAUGUAUUUAGUUA | 0.0638 ± 0.017 | 0.00522 ± 0.0021
26 | UCCUGGAUGAGCAAGCAUAGUAUUUAGUAA | 0.123 ± 0.018 | 0.00443 ± 0.0027
27 | UCCUGCUACAGCUUGCAUUCUAUUUAGUUA | 0.0454 ± 0.0087 | 0.00339 ± 0.0024
28 | UCCUGGAUGUCGAUGCAUAGUAUUAAGUUA | 0.122 ± 0.017 | 0.0035 ± 0.0025
29 | UCCUGGAUGAGCAUGCAUAGUAUUAAGUUA | 0.22 ± 0.024 | 0.00547 ± 0.0024
30 | UCCUCCUAAAGCUUGCAUAGUAUUUAGUUA | 0.157 ± 0.019 | 0.00372 ± 0.0021
31 | UCCUGGAUCAGCUUGCUUAGUAUAUAGUUA | 0.234 ± 0.014 | 0.00803 ± 0.0031
32 | UCCUGGAUGUCCUUGCAUAGGUAUUUAGUUA | 0.00785 ± 0.0038 | 0.00689 ± 0.0025
33 | UCCUGGAUGUGCUACCAUAGUAUUUAGUUA | 0.0577 ± 0.0094 | 0.0039 ± 0.0022
34 | UCCUGGAUGUCGAUGCAUAGUAUCUAGUUA | 0.0915 ± 0.017 | 0.00396 ± 0.0023
35 | UCCUGGAUGUCCUUGCAUAGAUAUUUAGUUA | 0.00754 ± 0.004 | 0.00426 ± 0.0023
36 | UCCUGGAUGAGCAUGCAUACUAUUUAGUUA | 0.0556 ± 0.011 | 0.00656 ± 0.0024
37 | UCCUGGAUGAGCUUGGAUAGUAUAUAGUUA | 0.122 ± 0.017 | 0.00462 ± 0.0024
38 | UCCUGGAUGAGCUUCCUUAGUAUUUAGUUA | 0.132 ± 0.019 | 0.00577 ± 0.0024
39 | UCCUGGAUGUCCUUGAAUAGUAUUUAGUUA | 0.122 ± 0.023 | 0.011 ± 0.0029
40 | UCCUGGAUGAGCUUGCAAGUAUUUAGUUA | 0.0177 ± 0.0056 | 0.00379 ± 0.0026

Row | Sequence | pre-steady-state target cleavage rate [1] | pre-steady-state target cleavage rate [2]
41 | UCCUGGAUCAGCUAGCAUAGUAUAUAGUUA | 0.22 ± 0.02 | 0.00644 ± 0.0023
42 | UCCUGGAUCAGGAAGCAUAGUAUUUAGUUA | 0.0634 ± 0.0094 | 0.00311 ± 0.0023
43 | UCCUGGAUGUCGAAGCAUAGUAUUUAGUUG [g2:g16:cont:t1G] | 0.0225 ± 0.0063 | 0.00543 ± 0.0019
44 | UCCUGGUACAGCUUGCAUAGUUUUUAGUAA | 0.0656 ± 0.014 | 0.00501 ± 0.0027
45 | UCCUCCUACUGCUUGCAUAGUUUUUAGUUA | 0.0525 ± 0.0085 | 0.00424 ± 0.002
46 | UCCUGGAUGAGCUUGAUAGUAUUUAGUUA | 0.017 ± 0.0068 | 0.00442 ± 0.0028
47 | UCCUGGAUGUCCUUGGAUAGUAUUAAGUUA | 0.207 ± 0.037 | 0.00484 ± 0.0024
48 | UCCUGGAUGUGCUUGCUAUGUAUUUAGUUA | 0.00774 ± 0.0037 | 0.00498 ± 0.0024
49 | UCCUGGUACAGCUUGGAUAGUAUUUUGUUA | 0.0944 ± 0.022 | 0.00486 ± 0.0048
50 | UCCUGGAACAGCUUGCAUAGUCAUUUAGUUA | 0.0205 ± 0.008 | 0.00479 ± 0.0022
51 | UCCUGGAUGUGCUCUGCAUAGUAUUUAGUUA | 0.137 ± 0.015 | 0.0108 ± 0.0039
52 | UCCUGGAUCAGCUAGCAUAGUAUUUUGUUA | 0.19 ± 0.021 | 0.00333 ± 0.0023
53 | UCCUGGAACAGCUUGCUAUGUAUUUAGUUA | 0.0569 ± 0.017 | 0.00412 ± 0.0022
54 | UCCUGGAUCAGCUAGCAUAGAAUUUAGUUA | 0.0367 ± 0.0066 | 0.00247 ± 0.0025
55 | UCCUGGUACAGGUUGCAUAGUAUUUUGUUA | 0.189 ± 0.042 | 0.0111 ± 0.0045
56 | UCCUGGAUGUCGAUGCAUAGUUUAUAGUUA | 0.00501 ± 0.0045 | 0.00379 ± 0.0026
57 | UCCUGGAUGUCGAUGCAUAGUCUUUAGUUA | 0.0205 ± 0.0056 | 0.00627 ± 0.002
58 | UCCUGGAUCAGCUAGCAUAGUUUUUAGUUA | 0.0366 ± 0.0073 | 0.00382 ± 0.0025
59 | UCCUCCUACAGCUUGCAGAGUAUUUAGUUA | 0.218 ± 0.021 | 0.00823 ± 0.0022
60 | UCCUGGAUCAGCUUGCAUAGUUAUUUAGUUA | 0.00888 ± 0.004 | 0.00454 ± 0.0027
